Our source for the z-score values is PubChem BioAssay AID1508600 (Functional Genomics Laboratory (NCATS/FGL), 2020).

Hit rate of the full screen: of about 53,000 sequences, about 3,700 (7%) were called active.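 The calls were made as follows: active = gene knockdowns whose robust z-score for IL-1 alpha signal is at least 2 or at most -2, so actives lie on both sides; inactive = the rest.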 Only a selection was taken, and actives are over-represented in it overall.

This test is described as follows: Components of the Cytosolic LPS Sensing Pathway: Gene Identification via Genome-wide siRNA Screen. The conditions noted are these: RAW264.7 macrophages, IL-1a HTRF, actives lie on both sides, screened at 100 nM (by protocol), cells primed 5 h with Pam3CSK4 first. An excerpt: Non-canonical inflammasome activation by cytosolic LPS is a critical component of the host response to Gram-negative bacterial infection, however we lack a comprehensive understanding of the cellular processes that control this pathway. Here we describe a genome-wide siRNA screen to identify genes regulating the mouse macrophage IL-1 alpha response to cytosolic LPS.
RAW264.7 cells were maintained in complete DMEM media, comprising DMEM with 4.5 g/L glucose, 10% FBS (Gemini Bio-Products, West Sacramento, CA), 2 mM Glutamine (Lonza) and 20 mM HEPES (Lonza), hereafter complete DMEM.
The RNAi screen was conducted in 384-well format using the Ambion Silencer Mouse Genome siRNA Library (#4391425), which consists of three unique, nonoverlapping, nonpooled siRNAs for each of 17,000 gene targets. siRNA reagents ([…]) were stamped into 384-well white flat-bottom microplates (Corning, 3570) using a Velocity11 VPrep liquid handling system (Agilent) integrated into a BioCel robotic platform (Agilent) in columns 1-22, leaving columns 23-24 empty for negative (Ambion, Negative control #1) and positive (mouse Casp4) controls, respectively. The median value of each plate's negative control column was used to normalize sample wells, and the positive control was used to assess transfection efficiency and assay performance.
Lipofectamine RNAiMAX Transfection Reagent ([…]; Invitrogen) was added in […] serum-free, antibiotic-free media to plate wells using a Thermo Scientific Matrix WellMate and Microplate Stacker. Plates were incubated for 45 min at room temperature to allow for the sufficient formation of siRNA-lipid complexes. Cells were seeded at a density of 1x10^4 cells per well in 20 microL media containing 20% (vol/vol) FBS without antibiotics. The final concentration of siRNA in each well was 100 nM. Cells were cultured for 48h at 37 degrees C in 5% CO2 before addition of […] of TLR ligand Pam3CSK4 for 5 hours. The medium was then removed, replaced with […] growth media and cell were transfected with […] of LipidA and TransIT-TKO (Mirus) for 24 hour. At the end of the LipidA treatment, […] of supernatant was transferred to a 384 Greiner Bio-one non-binding low volume plate and […] of IL-1a HTRF reagent (Cisbio, 62MIL1APEH) was added and incubated at room temperature overnight. The plates were read on an EnVision plate reader (PerkinElmer). Cell viability was measured by adding 20ul Cell Titer Glo to the original plate and running a luminescence read on the EnVision. The quantified IL-1a signal for each siRNA gene-targeted well was divided by the median of the negative control wells and multiplied by 100 to achieve a negative control normalized value for each well/siRNA. This normalized value was then used to generate a robust z-score by first taking the log of each value and then by subtracting the median and dividing by the […].
A general note: Time-resolved FRET reads energy transfer from a long-lived donor to a nearby acceptor.
For the sequence CCCAAUAUGUUAGACCCUGTT against Slc16a8, the z-score was 0.448 (inactive). In the case of GGCACUUAAGUUUCAUAAGTT against Qars, the z-score was 0.466 (inactive).

Take GGUGCUGAUGAAGUUCAUGTT against Ap1b1: the z-score is 1.47 (inactive).

With CUCCUUGUCUACCUGAAUATT against Vmn1r213, the z-score is -1.44 (inactive). For the sequence CGAGUUUGUAAUGAUGCUATT against Cabp4, the z-score was 2.51 (active). Consider GCACCAUUCUAGGAGUCAUTT against Lonp2, for which the z-score was -0.504 (inactive). In the case of GGGACCACCUUGAACACUATT against Slc52a3, the z-score is 1.81 (inactive).

Turning to GGGACAGAUACAGUUCAUGTT against Zan, the z-score is -0.114 (inactive). Turning to GGCAUAGCUCAGUGAUAGCTT against Tmem19, the z-score is 0.117 (inactive).

GGAUAACUGUAACAGCCCGTT against Ly6g6c: the z-score is -2.12 (active). In the case of GCUCGCACAGAAGUUACAATT against Lrrc42 it was -0.486 (inactive).

With CCAAGAUGCACAGUGAUAATT against Pknox2, the z-score was -0.925 (inactive).

With GGAAAGAACAACAAAGGAGTT against Snx9, the z-score is 0.84 (inactive).

For the sequence GGAUGCACUCAAGAAUUACTT against Ccdc65, the z-score is 2.11 (active). Next, GGUAAGAGGAUGGACACAATT against Chst1: 1.08 (inactive); GCUACUCUUUGUCUCAUGUTT against Hexb: -0.826 (inactive). In the case of GGGAAAAGCACGUUCUUGCTT against Arl10 it was 0.34 (inactive); in that of GGAGGAGACUCAGCAGAUUTT against Gzmn, 2.29 (active).

On to GGCUACAUUGUCUCAUUGUTT against Opn1mw, for which the z-score is -0.59 (inactive).

As for GGAAAAGUCCAAGUUUGAATT against Hmgb2, the z-score is -0.104 (inactive). Take GGGUGACAACCAAAGACUGTT against Mill1: the z-score is 0.174 (inactive). GGACCUCAGUCACUUCCAATT against Etv4: the z-score is 2.93 (active). Turning to GGCAAUAAAUAUCCAGAAATT against Crygn, the z-score is 1.02 (inactive). In the case of GCACCAAACCAAUAUUAGUTT against Epb41l3 it was 1.13 (inactive). GGCUCUAAGCUAAAUAAAGTT against Kbtbd4: the z-score was -0.249 (inactive). In the case of GGAGGUCUACAUUUAUUAATT against Dera it was 1.31 (inactive); in that of GGAGAUACUAUGUUGCAUUTT against Fgf9, 0.537 (inactive). In the case of GGCAACACUGUGGCUAAGUTT against Ankrd13d, the z-score is 2.74 (active).

Consider GGAAAGCUAAGGCUGUACUTT against Dnal1, for which the z-score was -0.103 (inactive). GGCAUUGUGAAAUCCUAUUTT against Lhx5: the z-score is -1.31 (inactive).

On to GCAAAAGUAUUUUGUGUCCTT against Aamp, for which the z-score is 0.241 (inactive). With GGUUUUAAUUUCAACUGUCTT against Tpp1, the z-score was -0.468 (inactive).

As to GCUUACCUUGUUCUUAAAGTT against D2hgdh, the z-score was -1.62 (inactive). Next, GGUAAUAACCCUUAAUAAGTT against Akirin2: 0.572 (inactive); GGGAAAAGCAAACACUAAUTT against C1d: -1.84 (inactive); GGAAAUGAUACAUUUGUGATT against Mre11a: -0.256 (inactive). With GCACUGUUCUCAAAGUUAATT against Ddx3x, the z-score is -0.248 (inactive). As to CCGAUGAUCAGAGAAACAGTT against Prkar2b, the z-score is -1.25 (inactive). In the case of GCUGUGCAGCCACAAGUGATT against Gpr142 it was 8.63 (active); in that of “GGUUGUGAGUGAGAACACUTT against Prss35”, 0.738 (inactive); in that of GGUUUAUGACAAACUGAAATT against Enpp4, -0.0826 (inactive). In the case of GGAAGCAACUUGGAAUUUGTT against Ctnna3, the z-score was 0.886 (inactive). For GGCAUUUCAACUGGACCCATT against Lamb1, the z-score was -2 (active). In the case of CCCUGCUUCGUGUGCUAUUTT against C130074G19Rik, the z-score is 0.499 (inactive). With GGAUUUUGCUCAGACGACATT against Taf1a, the z-score is 0.291 (inactive). For the sequence CCCUAUUGUCAAUAUUCUATT against Nr1h5, the z-score is 0.492 (inactive). GGCCAAGAAAAACUACUAUTT against Kcnk5: the z-score is -0.706 (inactive). With GGCUCAGAUCUUUGACUACTT against Pnp, the z-score is -0.232 (inactive).

In the case of GCUGAGUUGACUCCUACUGTT against Mcpt1, the z-score is -2.23 (active). For CCUGCUUAGGACCAUCGACTT against Lrrn2, the z-score is -0.0914 (inactive).

GGGAUCCCUUCUGGAAAAGTT against Dmrtc2: the z-score was 0.581 (inactive). As to GGAGGAUAUAAAAAAGAAGTT against L2hgdh, the z-score was 0.00317 (inactive). Take GGCAAGAGAAUUCAGAUCUTT against Slc5a1: the z-score was 2.91 (active). With GCAACACAAGUCAUGAAGUTT against Gabpb2, the z-score is 0.628 (inactive).

With GGCCCAACAAUACCUGCUGTT against Rgs17, the z-score is -1.5 (inactive).

In the case of CCUGGAACUUGUUGGAAGCTT against Igsf3, the z-score is 0.799 (inactive). In the case of GGCAAAUGUAGACAUGUAUTT against Defb44-ps it was -0.0483 (inactive). With GCUUCACUCUCUUCUUUGCTT against Olfr1463, the z-score is -3.05 (active).

CGAGAAUACAUUGAGGAGUTT against Hook2: the z-score was 0.926 (inactive). In the case of GGAAGGGACUGAUCGGUACTT against Igsf8 it was 1.61 (inactive); in that of GGAUGAUGAGAGAAACAAATT against Jak1, 3.78 (active). For the sequence GGCGAACACCAUGAAAAGGTT against Lin7b, the z-score is 0.794 (inactive).

Turning to GGAGAAGUACAACGCAGCGTT against Wnt7b, the z-score was -0.273 (inactive). With GCACAUGUGUUUAUACAUUTT against Sfxn3, the z-score was -0.556 (inactive).

Turning to GGCGUGUAUGUCAAAAAUATT against Grip1, the z-score was -0.201 (inactive). As for GGUGAUCGUGGUGUGGAACTT against Extl2, the z-score was 0.941 (inactive). For the sequence CCUGAUUGGGAUCUCAAGATT against Ccdc12, the z-score is -0.673 (inactive). Take GCAGAUCAGUUGGUACAAGTT against Acss3: the z-score is 0.0616 (inactive).

In the case of CUCAAAAUCUGGUGAUAAATT against Adam34, the z-score is 2.66 (active). Regarding GGGACAUUAAUAAACCUGATT against Omg, the z-score was -0.269 (inactive).

With GGACAGCGACAAGAUUCCGTT against Sox4, the z-score was -0.714 (inactive).

Turning to CCUCCUACUGUUUAAUGUUTT against Exd2, the z-score is 2.47 (active). As to CCUGUCACAGAUGUAUGUGTT against Rnf149, the z-score is 0.331 (inactive). GGUUUUCUACAGGAGAGACTT against 9430015G10Rik: the z-score was 1.33 (inactive).

Consider GGUUCUGAAGAUGGAGGUUTT against Ttbk2, for which the z-score was 1.22 (inactive). Next, GCCUAAAGCUUUUCUACAATT against Mlph: 0.161 (inactive); GCUACAGCUUCAAUUAAAUTT against Birc6: 0.135 (inactive).

On to CCGUGUGAAUCCCUGCAUUTT against Aldoa, for which the z-score is -2.85 (active).

On to GGCAUGAGCUAUCAGGACUTT against Efcab6, for which the z-score was 1.37 (inactive). For GCCUUAGGAAAUUCUCAAUTT against Rbm12b2, the z-score was 0.334 (inactive).

For the sequence GGCACUUCUUGGACAUCAUTT against Sfxn5, the z-score was -0.019 (inactive).

Take GGAACUUGGCCUACUUAUGTT against C130071C03Rik: the z-score was 0.718 (inactive). Take GGCAACCAUUAAAUGUUUATT against Trim59: the z-score was -0.54 (inactive).

Turning to GCAUCCUGAUCACUUAACATT against Cep170, the z-score was -0.732 (inactive). In the case of GGGCUACACUUCUGUCUACTT against Nanos3 it was -1.26 (inactive). Regarding GGAAACUUUUGGAAGACUATT against Jmjd6, the z-score is 2.02 (active). In the case of CCUCUCUAGGCCAUGUUCUTT against 1110008P14Rik it was 0.381 (inactive); in that of GCAAUGAGUAUUCAUGCAATT against Sec61a2, -1.86 (inactive). Next, GCGAAGAGAUGCUAACUAUTT against Dhx8: -2.86 (active). For GGGUAUUGGUUUUAGAGCATT against Emd, the z-score was 0.37 (inactive). Regarding GGAAGAACAUUGUUACCUGTT against Svep1, the z-score is 1.1 (inactive). For GGCUGUAAUGACGAAUACATT against Naa25, the z-score is 0.764 (inactive).

Consider GGACAUUAUUUCUAUAUGGTT against Eif4e2, for which the z-score was -1.2 (inactive). Consider GGUCCACCUCAACAAGCUATT against Zfp536, for which the z-score is 2.57 (active). Next, GCAUUCCAUGGUACAGGGUTT against Adamts4: -0.646 (inactive); GGACUUCUCUGGGACUUCATT against Syt9: 0.406 (inactive). CCCUUGAGUCAUUCUCUAATT against Gsto1: the z-score was 0.0391 (inactive).

For CCUUUACUGUCCAUUCCGATT against Stxbp2, the z-score was -0.533 (inactive).

For the sequence GGAUCUGAAAAAAUUAAGCTT against Stat2, the z-score was 0.65 (inactive).

As for GGACUAUUUGGAAACCUCCTT against Olfr1366, the z-score was -0.304 (inactive). Next, “GGAAAUCAGAAGAAGAACATT against Hars”: 2.67 (active); CCGAGCUAGAUCAGCUAUUTT against Mertk: -1.45 (inactive); CCAUGAGACAAGAUUUAGATT against Olfr818: -0.751 (inactive). In the case of GGAGUUCACUGUGCUGAUGTT against Ppbp, the z-score is -0.536 (inactive).

In the case of GGUAGAGCGCAAGAAGGCATT against Nol12, the z-score is 1.23 (inactive). In the case of GCACACCUAUGUCCACUCUTT against Aars it was -0.923 (inactive); in that of GGCAAAAGCGAAGAAUUUATT against E2f5, 2.69 (active). Next, GGGACAAGGCCUCGAUAUUTT against Ggps1: 0.958 (inactive).
